# Reference: ChEMBL document CHEMBL4513216, “Probing the Open Global Health Chemical Diversity Library for Multistage-Active Starting Points for Next-Generation Antimalarials” (ACS Infect Dis, 2020)
# The whole screen tested about 69,000 compounds, of which about 8,600 (12%) showed an effect of 50% or more. Shown is part of a subset that was picked to be rich in strong results.
# System: Plasmodium berghei
# Assay: Screen against P. berghei liver stage (PbLuc), transformed with Luciferase, at 10uM
# Type: functional, HepG2
# Details: tested at 10 uM
row,SMILES,INHIBITION
1,Cc1noc(CN2Cc3ccccc3CC2c2nnc(C)o2)n1 (configuration not stated),20.2%
2,CNS(=O)(=O)c1ccc(C(=O)N2CCCC2c2ccncc2)o1 (configuration not stated),36.1%
3,Cc1c(C(=O)N2CCSCC2)sc2nc(C(F)(F)F)ccc12,14.9%
4,c1cnc(N2CCN3C[C@H](Oc4cncnc4)C[C@H]3C2)nc1,34.5%
5,NC(=O)C(NCc1nn(-c2ccccc2)c2c1CCC2)c1ccccc1 (configuration not stated),8.15%
6,CC1(C)CNC(=O)c2nc(-c3ccccc3)[nH]c2C1,18.8%
7,CCn1cc(CN2CCCN(C(=O)c3ccccc3C)CC2)cn1,-57.4%
8,O=C(O)c1ccnc(SCC(=O)c2ccccc2)c1,9.55%
9,Cc1ccc(C2CCCN(S(C)(=O)=O)C2)nc1 (configuration not stated),6.75%
10,CCC(NS(=O)(=O)c1ccc(C(=O)NC2CC2)cc1)c1cnn(C)c1 (configuration not stated),-10.1%
11,CCn1c(=O)[nH]c2cn(-c3cccc(Cl)c3)c(=O)n21,-35.5%
12,Cc1ccccc1CN1CC[C@H]2C[C@H](C(=O)N(C)C)O[C@H]2C1,19.5%
13,Cc1ccsc1CN(Cc1ccccn1)CC(O)CO (configuration not stated),19.7%
14,COc1ccc(C(=O)NC2CCN(c3ncccn3)CC2)cc1F,46.1%
15,CNC(=O)CN1CCOCC2(CCCN(CCc3ccccc3)C2)C1 (configuration not stated),43.2%
16,O=C(NCC1CC1)c1c2c(N3CCCC3)ncnc2n2ccccc12,33.4%
17,CN(C(=O)CN1CCOC(Cn2cccn2)C1)c1nccs1 (configuration not stated),52.1%
18,CCn1ccnc1CN1CCN(CC(=O)NC(C2CC2)C2CC2)CC1,51.85%
19,CC(NC(=O)c1cc(=O)n(C)c(=O)n1C)c1ccccc1-n1cccn1 (configuration not stated),0.426%
20,Cc1cc(C)n(C2=NC(NCCCO)c3c(sc4c3CCCC4)N2)n1 (configuration not stated),79.7%
21,O=C(O)c1cc2c(nc1-c1cncnc1)CCN(C1CCOC1)CC2 (configuration not stated),37.8%
22,N#CC(NC(=O)CCCOc1cccnc1)c1ccc(F)cc1F (configuration not stated),66.9%

row,SMILES,INHIBITION
1,FC(F)(F)CCc1ccnc(N2CCN(Cc3ccccn3)CC2)n1,25.5%
2,CCN1CCN(c2ccc(C(=O)NCCn3ccnc3)cc2F)CC1,38.8%
3,CC(C)Oc1ccc2c(NC(=O)CNC(N)=O)nn(CC(F)(F)F)c2c1,29.7%
4,COc1cc(C2(C(=O)NC3CCC4(CC3)OCCO4)CC2)ccc1C,10.3%
5,CCc1nc(N)nc(NCCC(=O)NC2CCCCC2)c1C,41.5%
6,Cc1ccc(N(C)S(=O)(=O)c2cc(C(=O)O)cs2)c(C)c1,-42.1%
7,Cc1nc(CN2CCCC(NCCOc3cccc(C#N)c3)C2)no1 (configuration not stated),0.914%
8,Cc1noc(C)c1CN1C[C@@H](NS(=O)(=O)N(C)C)[C@H](C(C)C)C1,24.3%
9,O=C(c1ccoc1)N1CCN(Cc2ccccc2F)CC1,18.3%
10,O=C(NCc1cn2c(n1)CN(Cc1ccccn1)CC2)C1CCC1,-8.94%
11,Cc1ccc(Cl)cc1NCc1nc2[nH]c(C)c(C)c(=O)n2n1,18.3%
12,CN1C(=O)Cc2cc(-c3csc(CCN4CCOC4=O)n3)ccc21,19.2%
13,CS(=O)(=O)NCc1cnc2n1CCN(Cc1cccnc1)CC2,15.4%
14,O=C(c1cnc(-c2ncccn2)s1)N1CCCC1Cn1cccn1 (configuration not stated),-24.3%
15,CN1CC2(CCN(C(=O)c3cccnc3)CC2)c2cccc(F)c21,31.5%
16,Cc1ccc(C(=O)NCC(O)c2cccc(F)c2)c(=O)[nH]1 (configuration not stated),52.5%
17,CCc1noc(CN(CCS(C)(=O)=O)C(C)(C)C)n1,-37.1%
18,CCOC1Sc2nnc(C)n2N=C1c1ccc(Cl)cc1 (configuration not stated),31.8%
19,COc1cc(CNCC(O)c2ccc(F)c(F)c2)cc2c1OCO2 (configuration not stated),24%
20,Cc1cc(C)n(CC(=O)N(C)Cc2csc(-c3cccs3)n2)c(=O)n1,38.5%
21,CNC(=O)CN(C)C(=O)c1ccc(-c2nc(C)cs2)cc1,40.7%
22,CC(C)N1CCO[C@H]2CN(C(=O)Cc3ccsc3)C[C@H]21,7.24%

row,SMILES,INHIBITION
1,COc1ncc(NCc2ccc(F)cc2)cc1C(N)=O,-5.1%
2,CC(=O)c1cc(CN2C[C@@H](NS(=O)(=O)N(C)C)[C@H](C(C)C)C2)cs1,52.2%
3,CS(=O)(=O)N1CCOCC2(CN(Cc3ccco3)CCO2)C1 (configuration not stated),3.47%
4,COc1cccc(N2CCN(CCC(=O)NC3CCCCC3)CC2)c1,64.6%
5,CC(NC(=O)NCCCn1cncn1)c1ccc(F)cc1 (configuration not stated),-1.7%
6,O=C(O)CSc1nnc(-c2cn[nH]c2)n1-c1ccccc1Cl,9.87%
7,COc1ccc(C)cc1-c1[nH]c2ccccc2c1C(=O)O,3.52%
8,O=C(CCC(=O)N1CCc2[nH]c3ccccc3c2C1)NCc1ccco1,1.41%
9,CCn1cc(S(=O)(=O)N2CCCC3(CC=CNC3=O)C2)cn1 (configuration not stated),28.5%
10,CN1CC(c2ccccc2)CC12CCN(C(=O)c1ccc(Cl)cn1)CC2 (configuration not stated),28.5%
11,CC(C)n1cc(-c2c(C#N)c(N)nc3c2COCC3)cn1,34.5%
12,CC(Sc1nnnn1C1CCOCC1)C(=O)NC1CCCCC1 (configuration not stated),3.47%
13,CC1CNC(=O)CCN1Cc1cc(O)c2cccc(F)c2n1 (configuration not stated),51.2%
14,COCCN(C)C[C@@H]1CN(C(=O)c2ccc(SC)cc2)C[C@@H]1CO,19.4%
15,CN1C(=N)NC(=O)/C1=C\c1ccc(-c2ccc(F)cc2)o1,19.3%
16,CN(CCOc1ccccc1F)C1CCOC1=O (configuration not stated),33%
17,Cc1ccc2cccc(Oc3nc(C)c(C(=O)O)s3)c2n1,12.7%
18,CCn1c(CC2CCN(S(=O)(=O)c3cccs3)CC2)nn(C)c1=O,41.5%
19,Cc1cccc2sc(NC(=O)CN3CCCC(O)(CO)C3)nc12 (configuration not stated),74.5%
20,Cc1noc(-c2ccc(Oc3cccc(CN4CCCC4)c3F)nc2)n1,35%
21,CC(C)(C)NC(=O)c1cccc(CN2CCS(=O)(=O)CC2)c1,47.3%
22,CCC(C)(C)NC(=O)Cn1nnc(CN(C)C(=O)c2ccccc2)n1,29.6%

row,SMILES,INHIBITION
1,NCc1n[nH]c(-c2ccc(F)cc2)n1,-19.7%
2,Cc1ccsc1CN1CCC(c2nnc(Cn3cccn3)n2C)CC1,25.4%
3,COCC(=O)NC1CC2(CCN(CCN(C)C)CC2)c2ccccc21 (configuration not stated),53.9%
4,CC(C)=CCN1C[C@@H]2CC[C@H]1CN(C(=O)Cn1c(C)cc(C)nc1=O)C2,-35%
5,FC(F)(F)c1n[nH]c2c1CN(Cc1cn3ccccc3n1)CC2,49.1%
6,Cc1cc(Cc2cccc(C(F)(F)F)c2)cc(C2CCCNC2)n1 (configuration not stated),80.5%
7,Cc1ccc(S(=O)(=O)N2CC[C@H]3CO[C@H](CN(C)C)[C@H]3C2)cc1,32.2%
8,CCc1c(C)nc(-n2nc(C3CC3)cc2NC(C)=O)[nH]c1=O,93.7%
9,CNC(=O)CN1CCCC12CCN(C(=O)c1cccc(F)c1)CC2,14.9%
10,c1cncc(COC2COC3(CCN(c4cnccn4)CC3)C2)c1 (configuration not stated),60%
11,Cc1nc(C2CCCN(C(=O)c3ccc(Cl)cn3)C2)no1 (configuration not stated),-2.53%
12,CC(C)Cc1nc(CN2CCCC2Cn2cncn2)no1 (configuration not stated),9.85%
13,Cc1cc(CN2CC[C@H]3C[C@H](C(=O)N4CCC(C)CC4)O[C@H]3C2)no1,34.7%
14,COc1ccc(CCNC(=O)NC2CCCC2)cc1OC,-24.9%
15,CNC(=O)c1ccc(C2CCCN(C(=O)c3c(C)noc3C)C2)nc1 (configuration not stated),17.1%
16,Cc1cc(C)c(CNC(=O)N2CCCC2c2ccc(F)cc2)c(=O)[nH]1 (configuration not stated),34.7%
17,Cn1cncc1CNC1CC2(CCN(CC3CC3)CC2)c2ccccc21 (configuration not stated),45.2%
18,CC(C)(C)C(=O)NCCn1ccc(-c2ccccn2)n1,-43.7%
19,O=C1CCCN1Cc1nnc2n1CCCN(C(=O)c1ccc[nH]1)C2,53%
20,CC(=O)N1C[C@@H]2CN(S(=O)(=O)C3CC3)CCO[C@@H]2C1,6.79%
21,CS(=O)(=O)N1C[C@H](C(=O)Nc2cnccn2)C[C@H]2OCC[C@H]21,61.5%
22,CCc1nnc2n1CCN(c1nc(C)cc(N(C)C)n1)C2,71.5%

row,SMILES,INHIBITION
1,CCCN1CCc2nc(SCc3ccc(F)cc3)[nH]c(=O)c2C1,20%
2,CCC(C)[C@H](N)c1nnc(SCC(=O)Nc2ccc(C)cc2C)o1 (some centres not stated),40.4%
3,CCc1nnc(CN(CC)C(=O)C(C)n2ccnc2C(C)C)o1 (configuration not stated),30.3%
4,COCC(C)(O)CNC(=O)c1cc(-c2cc(OC)ccc2OC)nn1C (configuration not stated),-43.5%
5,CC(C)n1ccnc1CN1C(=O)OC[C@@H]1c1ccccc1,42.6%
6,Cc1nnsc1C(=O)NCC1CCN(c2ccccn2)CC1,14.6%
7,COc1cccc(C(=O)N2CCc3nc(C4CCCN4)ncc3C2)c1 (configuration not stated),59.3%
8,COc1ccc(CCN2CC(n3nc(C)cc3C)C2)cc1,-6.61%
9,COc1cccc(CNCc2cccnc2-n2cccn2)c1OC,16.2%
10,Cc1ccc(CNC2CC3(CCN(CCO)CC3)c3ccccc32)s1 (configuration not stated),60.2%
11,O=C1NC(c2ccccc2)=N[C@@]12CC[C@@H]1CN(CC3CC3)C[C@@H]12,44.2%
12,O=C(N[C@H]1CCCC[C@@H]1O)c1ccc2nc(-c3ccccc3)[nH]c2c1,-85.3%
13,Cc1cnc(N2CC[C@@]3(O)CCCC[C@H]3C2)nc1-c1ccnn1C,30.4%
14,CCN(Cc1nc2c(cnn2C)c(=O)[nH]1)Cc1cccs1,44.6%
15,CCn1nc(C)c2nc(C(C)C)nc(NCCCn3cccn3)c21,50.7%
16,CN1CCS(=O)(=O)[C@@H]2CCN(C(=O)CC(C)(C)C)CC[C@@H]21,35.8%
17,Cn1cnnc1C1CCN(C(=O)c2cc(-c3ccccc3)on2)CC1,51%
18,CN(C)c1cc(CNC(=O)c2cc(F)ccc2F)ccn1,-2.53%
19,COc1ccc(C(=O)N2CCCC(n3nc(C)nc3C)C2)c(OC)c1 (configuration not stated),52.3%
